Experimental data taken from PubChem BioAssay (Tox21).
Results filed as inconclusive are left out. Active and inactive are the calls of the source. Unless noted, the call rests on the fitted dose curve.

Columns and labels:
[1] = molecular target: Aryl hydrocarbon receptor (Homo sapiens) (UniProt P35869); experiment: qHTS assay to identify small molecule that activate the aryl hydrocarbon receptor (AhR) signaling pathway (AID 743085; active means well fitted curve in the direction sought with a large enough effect in the repeat runs; an effect the other way counts as inactive or inconclusive;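 further: HG2L7.5c1 human HepG2 liver cells with stably integrated DRE-driven firefly reporter; nearly all actives have a fitted effect of over 15% in size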)
Method in brief: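 Reporter assay in engineered HepG2 line HG2L7.5c1, whose plasmid carries twenty dioxin responsive elements upstream of firefly luciferase. Treatment lasted 24 h at 37C; ONE-Glo luminescence gauged induction.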

[2] = qHTS assay to identify small molecule antagonists of the retinoic acid receptor (RAR) signaling pathway (AID 1159552; active means well fitted curve in the direction sought with a large enough effect in the repeat runs; an effect the other way counts as inactive or inconclusive; further: nearly all actives have a fitted effect of over 50% in size; further: potency means the concentration at half of the fitted maximal effect)
Method in brief: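 Overnight-plated C3RL4 reporter cells get compound, then retinol to 1 uM final; plates sit 6 hr at 37 C, 5% CO2. A luciferase reagent is added and light output recorded after 30 min at room temperature.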

[3] = qHTS assay to identify small molecule agonists of the estrogen related receptor (ERR) signaling pathway from Tox21 library (AID 1224849); conditions: ERR reporter cell line, ONE-Glo luciferase, 18 h; at 92.4 µM (top of the series) unless noted; further: nearly all actives have a fitted effect of over 15% in size
Method in brief: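 Screening used an NTP-provided ERR luciferase cell line. Compounds in DMSO were added 6 h after seeding and left 18 h at 37 C before a 30 min ONE-Glo step and luminescence reading.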

[4] = A CellTox Green Cytotoxicity Assay to monitor cytotoxicity in HepG2 cells - 0 hour (AID 1224882; active means well fitted curve in the direction sought with a large enough effect in the repeat runs; an effect the other way counts as inactive or inconclusive; further: nearly all actives have a fitted effect of over 35% in size)
Method in brief: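 Using 1536-well format, dye-containing HepG2 suspension was seeded, allowed 5 h at 37 C/5% CO2, dosed by pintool with compounds, positive and negative controls, and imaged for fluorescence across 40 h.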

[5] = qHTS assay to identify small molecule HDAC inhibitors (AID 1259364; active means well fitted curve in the direction sought with a large enough effect in the repeat runs; an effect the other way counts as inactive or inconclusive;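 further: wild-type HCT-116 cells with endogenous class I/II HDAC activity; top concentration of the series differs between compounds; nearly all actives have a fitted effect of over 45% in size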)
Method in brief: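 Read-out: luminescence of HDAC-Glo I/II reagent, 30 min RT, reflecting class I/II deacetylase activity in whole HCT-116 cells pre-exposed 2 h to DMSO-dissolved compounds.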

[6] = qHTS assay to identify small molecule agonists of the sonic hedgehog signaling (Shh) pathway (AID 1259368);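 further: NIH/3T3-derived 3T3Gli1-Luc cells carrying a stable Gli1-driven firefly luciferase reporter; nearly all actives have a fitted effect of over 15% in size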
Method in brief: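 A Gli1 transcriptional response element controlled firefly luciferase in 3T3Gli1-Luc cells. Compounds and a positive control were added 4 hr after plating, and cells were incubated a further 24 hr at 37 C before luminescence detection.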

[7] = Caspase-3/7 induction in CHO-K1 cells by small molecules, qHTS assay (AID 1346980; active means well fitted curve in the direction sought with a large enough effect in the repeat runs; an effect the other way counts as inactive or inconclusive; further: nearly all actives have a fitted effect of over 15% in size)
Method in brief: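 Wild-type CHO-K1 cells exposed to compounds for 17hr at 37 C, 5% CO2. Caspase-3/7 activity then measured by Caspase-Glo 3/7 luminescence after 30min at room temperature.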

[8] = molecular target: Acetylcholinesterase (Homo sapiens) (UniProt P22303); experiment: Acetylcholinesterase (AChE) small molecule antagonists: colormetric cell-based qHTS assay (AID 1347395); further: nearly all actives have a fitted effect of over 30% in size; further: potency means the concentration at half of the fitted maximal effect
Method in brief: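 Quantitative HTS in attached SH-SY5Y cells: 30 min compound exposure, then 90 min with acetylthiocholine and DTNB at 37 C; colour from thiocholine reports AChE activity.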

[9] = molecular target: Acetylcholinesterase (Homo sapiens) (UniProt P22303); experiment: Acetylcholinesterase (AChE) small molecule antagonists: enzyme-based qHTS assay (AID 1347397); conditions: Potency: AChE enzyme activity inhibition; outcome: AChE enzyme activity inhibition; further: nearly all actives have a fitted effect of over 55% in size; further: potency means the concentration at half of the fitted maximal effect
Method in brief: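 Recombinant human AChE (50 mU/mL) preincubated with compound 30 min at room temperature; acetylthiocholine plus DTNB then added, and thiocholine formation read colorimetrically after 10 min at room temperature. DMSO served as vehicle control.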

[10] = molecular target: Acetylcholinesterase (Homo sapiens) (UniProt P22303); experiment: Acetylcholinesterase (AChE) small molecule antagonists: fluorescence cell-based qHTS assay (AID 1347398); conditions: Potency: AChE activity; outcome: AChE activity; further: nearly all actives have a fitted effect of over 50% in size; further: potency means the concentration at half of the fitted maximal effect
Method in brief: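 SH-SY5Y cells (2000/well), attached overnight, incubated with compound 30 min at 37 C. Acetylthiocholine plus Thiolite Green then added for 40 min at room temperature. Thiocholine fluorescence (Ex/Em 490/520 nm) reports cellular AChE activity.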

[11] = molecular target: Acetylcholinesterase (Homo sapiens) (UniProt P22303); experiment: Acetylcholinesterase (AChE) small molecule antagonists: enzyme-based qHTS assay with human liver microsomes (AID 1347399); conditions: Potency: qHTS inhibition; outcome: qHTS inhibition; further: nearly all actives have a fitted effect of over 60% in size; further: potency means the concentration at half of the fitted maximal effect
Method in brief: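 Recombinant human AChE (50 mU/mL in the enzyme mix) and human liver microsomes (0.25 mg/mL final) were preincubated with compound and NADPH (0.25 mg/mL final) for 30 min at 37 C. Acetylthiocholine/DTNB was then added; thiocholine was read colorimetrically after 10 min at room temperature.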

[12] = molecular target: Aromatase (Homo sapiens) (UniProt P11511); experiment: qHTS assay to identify aromatase inhibitors (AID 743083; active means well fitted curve in the direction sought with a large enough effect in the repeat runs; an effect the other way counts as inactive or inconclusive; further: nearly all actives have a fitted effect of over 55% in size; further: potency means the concentration at half of the fitted maximal effect)
[13] = qHTS assay to identify small molecule agonists of the estrogen related receptor (ERR) signaling pathway (AID 1224820; active means well fitted curve in the direction sought with a large enough effect in the repeat runs; an effect the other way counts as inactive or inconclusive)
Method in brief: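 ERR reporter cell line (from NTP), 2,000 cells/well, incubated 6 h before compound addition, then 18 h at 37 C. Luminescence measured 30 min after One-Glo reagent at room temperature.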

[14] = tested on: estrogen-related receptor alpha (ERRalpha) with PGC-1alpha coactivator, human; experiment: qHTS assay to identify small molecule antagonists of the estrogen related receptor signaling pathway with the pleiotropic PPARgamma coactivator (PGC) (AID 1224821);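 further: lower luminescence signal means antagonism of PGC/ERR signalling; nearly all actives have a fitted effect of over 50% in size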
Method in brief: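 PGC/ERR reporter cell line, plated 6 h before compound addition, then exposed 18 h at 37 °C. Luciferase activity read by luminescence 30 min after One-Glo addition; decrease indicates antagonism.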

[15] = qHTS assay to identify small molecule antagonists of the estrogen related receptor signaling pathway with the pleiotropic PPARgamma coactivator (PGC) cell viability counter screen (AID 1224822; active means well fitted curve in the direction sought with a large enough effect in the repeat runs; an effect the other way counts as inactive or inconclusive;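 further: viability read after 17.5 h compound exposure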)
Method in brief: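 PGC/ERR cells were plated at 2,000 per well and allowed 6 h to settle before compound addition. Following 17.5 h at 37 C, CellTiter-Fluor reagent was added and fluorescence was read 30 min later.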

[16] = qHTS assay to identify small molecule agonists of the estrogen related receptor signaling pathway with the pleiotropic PPARgamma coactivator (PGC) (AID 1224823; active means well fitted curve in the direction sought with a large enough effect in the repeat runs; an effect the other way counts as inactive or inconclusive)
Method in brief: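 PGC/ERR reporter cells seeded 6 h, then exposed to compounds (23 nL in DMSO) for 18 h at 37 C. One-Glo luciferase luminescence read after 30 min at room temperature.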

[17] = qHTS assay to identify small molecule agonists of H2AX (AID 1224845; active means well fitted activation curve with a large enough effect in the signal ratio in the repeat runs, not every such curve was filed as active; the % refers to the signal ratio; further: potency means the concentration at half of the fitted maximal effect)
Method in brief: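 Wild-type CHO-K1 cells, plated overnight, exposed 3hr at 37C to 15 concentrations (0.76% DMSO final). Lysed, then HTRF anti-pH2AX (S139) cryptate and anti-H2AX-d2 antibodies, 24 hr room temperature; 665/620 nm emission read.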

[18] = qHTS assay to identify small molecule antagonists of the estrogen related receptor (ERR) signaling pathway (AID 1224819; active means well fitted curve in the direction sought with a large enough effect in the repeat runs; an effect the other way counts as inactive or inconclusive;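 further: luminescence from an ERR-driven luciferase reporter measured with One-Glo reagent; nearly all actives have a fitted effect of over 50% in size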)
Method in brief: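 Luminescence readout (One-Glo, 30 min, RT) of ERR cell line after 18 h compound exposure at 37 C; cells seeded 2,000/well, pre-incubated 6 h, compounds pinned from DMSO stocks.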

[19] = Caspase-3/7 induction in HepG2 cells by small molecules, qHTS assay (AID 1346978; active means well fitted curve in the direction sought with a large enough effect in the repeat runs; an effect the other way counts as inactive or inconclusive; further: nearly all actives have a fitted effect of over 15% in size)
Method in brief: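 Wild-type HepG2 cells, 2,000/well, settled 5 hr at 37 C and 5% CO2, then compound-treated for 17 hr; caspase-3/7 activity read by luminescent Caspase-Glo 3/7 after 30 min at room temperature.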
On the % scale 0 is the no-effect control and ±100 the full control effect.

Aromatase (Homo sapiens), sequence (P11511 whole entry, looked up): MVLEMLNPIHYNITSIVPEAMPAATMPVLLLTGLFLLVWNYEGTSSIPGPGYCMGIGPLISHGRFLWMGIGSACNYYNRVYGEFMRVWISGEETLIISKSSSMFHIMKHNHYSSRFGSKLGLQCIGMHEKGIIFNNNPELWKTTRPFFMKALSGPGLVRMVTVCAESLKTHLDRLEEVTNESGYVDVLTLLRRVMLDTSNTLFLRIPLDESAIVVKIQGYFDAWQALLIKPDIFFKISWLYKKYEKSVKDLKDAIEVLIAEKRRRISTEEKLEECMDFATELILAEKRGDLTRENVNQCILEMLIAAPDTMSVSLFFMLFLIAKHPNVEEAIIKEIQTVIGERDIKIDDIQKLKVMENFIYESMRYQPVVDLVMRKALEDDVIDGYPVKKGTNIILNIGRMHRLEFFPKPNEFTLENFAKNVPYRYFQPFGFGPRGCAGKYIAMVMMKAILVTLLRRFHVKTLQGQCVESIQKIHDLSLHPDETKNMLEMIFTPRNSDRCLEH
Aryl hydrocarbon receptor (Homo sapiens), sequence (P35869 whole entry, looked up): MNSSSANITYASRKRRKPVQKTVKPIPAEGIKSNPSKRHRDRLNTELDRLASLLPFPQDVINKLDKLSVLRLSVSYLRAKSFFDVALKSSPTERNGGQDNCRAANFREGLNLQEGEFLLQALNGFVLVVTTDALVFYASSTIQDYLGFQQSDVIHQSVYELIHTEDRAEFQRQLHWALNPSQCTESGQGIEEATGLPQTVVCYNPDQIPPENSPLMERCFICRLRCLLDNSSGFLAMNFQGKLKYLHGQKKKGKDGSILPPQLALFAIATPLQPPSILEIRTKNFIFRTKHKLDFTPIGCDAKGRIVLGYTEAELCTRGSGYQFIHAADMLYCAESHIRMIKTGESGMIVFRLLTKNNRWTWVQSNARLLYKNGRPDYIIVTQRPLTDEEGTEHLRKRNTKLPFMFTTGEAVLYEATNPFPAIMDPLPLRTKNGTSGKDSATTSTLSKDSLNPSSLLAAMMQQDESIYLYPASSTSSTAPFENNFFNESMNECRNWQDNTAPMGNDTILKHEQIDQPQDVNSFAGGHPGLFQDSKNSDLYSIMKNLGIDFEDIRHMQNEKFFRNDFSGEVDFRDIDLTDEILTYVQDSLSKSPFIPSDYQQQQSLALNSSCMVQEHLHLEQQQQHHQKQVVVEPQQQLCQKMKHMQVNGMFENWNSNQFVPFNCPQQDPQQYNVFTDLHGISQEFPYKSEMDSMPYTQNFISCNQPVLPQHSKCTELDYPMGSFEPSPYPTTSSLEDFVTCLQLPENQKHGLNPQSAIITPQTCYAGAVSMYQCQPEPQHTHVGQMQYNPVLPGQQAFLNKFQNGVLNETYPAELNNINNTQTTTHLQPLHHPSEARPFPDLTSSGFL
Acetylcholinesterase (Homo sapiens), sequence (P22303 whole entry, looked up): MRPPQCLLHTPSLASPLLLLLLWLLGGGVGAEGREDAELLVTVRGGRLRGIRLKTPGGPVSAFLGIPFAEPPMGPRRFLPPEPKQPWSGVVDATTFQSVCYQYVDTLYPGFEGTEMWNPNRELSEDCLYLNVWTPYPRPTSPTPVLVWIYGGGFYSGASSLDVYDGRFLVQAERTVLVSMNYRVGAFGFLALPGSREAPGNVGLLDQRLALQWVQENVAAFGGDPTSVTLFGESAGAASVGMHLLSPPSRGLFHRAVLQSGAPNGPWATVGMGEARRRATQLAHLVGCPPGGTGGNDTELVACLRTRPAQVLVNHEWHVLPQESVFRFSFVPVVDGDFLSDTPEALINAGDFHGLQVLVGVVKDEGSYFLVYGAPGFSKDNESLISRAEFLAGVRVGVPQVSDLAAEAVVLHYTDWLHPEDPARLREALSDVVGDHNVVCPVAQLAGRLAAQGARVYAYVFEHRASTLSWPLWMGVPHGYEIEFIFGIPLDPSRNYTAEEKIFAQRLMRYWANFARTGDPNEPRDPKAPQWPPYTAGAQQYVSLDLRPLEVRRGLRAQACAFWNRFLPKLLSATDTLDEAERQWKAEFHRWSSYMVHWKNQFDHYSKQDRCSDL

Cc1nnc2n1-c1sc(CCc3ccc(CC(C)C)cc3)cc1C(c1ccccc1Cl)=NC2C (stereo not drawn)
inactive: Potency [1] | activity change, positive = activation [3] -59.4% [at 42.5 µM] | Potency [4] | outcome [5] | outcome [6] | outcome [7] | Potency [8] | Potency [9] | Potency [10] | Potency [11]
active: Potency [2] 33.5 µM

Nc1ccc([N+](=O)[O-])cc1
inactive: Potency [12] | Potency [13] | Potency [14] | Potency [15] | Potency [16] | Potency [17] | activity change, positive = activation [3] -29.9% | Potency [4] | outcome [5] | outcome [6] | outcome [7] | Potency [8] | Potency [9] | Potency [10] | Potency [11]

COc1cc(OC)c(OC)cc1C=O
active: Potency [12] 44.4 µM
inactive: Potency [18] | Potency [13] | Potency [14] | Potency [15] | Potency [16] | activity change, positive = activation [3] -39.3% | Potency [4] | outcome [5] | outcome [6] | Potency [19] | outcome [7] | Potency [8] | Potency [9] | Potency [10] | Potency [11]

ClC1=C(Cl)C(Cl)(Cl)C(Cl)=C1Cl
inactive: Potency [2] | Potency [19] | Potency [8] | Potency [9] | Potency [10] | Potency [11]

O=C1C(I)=CC(=C(c2cc(I)c(O)c(I)c2)c2ccccc2C(=O)O)C=C1I
inactive: Potency [12] | Potency [1] | Potency [2] | Potency [17] | Potency [4] | outcome [5] | outcome [6] | Potency [19] | outcome [7] | Potency [8] | Potency [10] | Potency [11]

CNC(=O)Oc1cc(C)c(SC)c(C)c1
active: Potency [17] 63.5 µM | Potency [8] 3.17 µM | Potency [9] 3.56 µM | Potency [10] 1.59 µM | Potency [11] 22.4 µM
inactive: Potency [4] | outcome [5] | outcome [6] | Potency [19] | outcome [7]

O=C1OC(=O)c2c(Cl)c(Cl)c(Cl)c(Cl)c21
inactive: Potency [12] | Potency [2] | activity change, positive = activation [3] -2.98% | Potency [19] | Potency [8] | Potency [9] | Potency [10] | Potency [11]

Cc1c(N)cccc1[N+](=O)[O-]
inactive: Potency [12] | Potency [2] | Potency [8] | Potency [9] | Potency [10] | Potency [11]

Brc1c2ccccc2c(Br)c2ccccc12
inactive: activity, negative = inhibition [12] 2.07% [at 8.47 µM] | activation [1] -3.68% [at 8.47 µM] | activity, negative = inhibition [2] 4.27% [at 8.39 µM] | activation (H2AX phosphorylation) [17] -2.5% [at 14 µM] | activity, negative = inhibition [8] 0.841% [at 10.5 µM] | activity change, negative = inhibition [9] 0.273% [at 10.5 µM] | activity change, negative = inhibition [10] 6.02% [at 10.5 µM] | activity change, negative = inhibition [11] 1.07% [at 10.5 µM]

OC(Cc1ccccc1Cl)(Cn1[nH]cnc1=S)C1(Cl)CC1 (stereo not drawn)
inactive: Potency [2] | Potency [17] | Potency [4] | outcome [5] | outcome [6] | Potency [19] | outcome [7] | Potency [8] | Potency [9] | Potency [10] | Potency [11]
